From PubChem BioAssay (NCI) come the findings set out here.

Each structure is given as a SMILES string. About 83,000 compounds went through this panel and 20% of them were active in at least one assay; those are over-represented in the sample as a whole.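 Results are percent growth after 48 hours of single-concentration exposure. 100 means growth as in untreated cells, lower positive values show inhibition; negative values down to -100 show cell death.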 A number with no mark means an inactive call. Active and inactive are the calls of the source.

The assay relates to LOX IMVI melanoma. As to the kind of experiment: NCI-60 one-dose screen, 48 h (100 = growth as untreated, 0 = no growth, -100 = all killed). As to conditions: 10 µM unless noted. How it is done: Growth inhibition of the LOX IMVI human tumor cell line is measured as a screen for anti-cancer activity. Cells are grown in 96 well plates and exposed to the test compound for 48 hours. Compounds are tested at a single concentration, which is 10^-5 M for most compounds. The reported endpoint is percent growth (GI% or GIPRCNT), where numbers from 0 - 100% represent growth inhibition, and numbers from -100% - 0 represent cell death. For example, a value of 40 represents 60% growth inhibition. A value of 0 means no net growth occurred over the course of the experiment. A value of -40 indicates 40% of cells at the beginning of the experiment died by the end of the experiment. A value of -100 means all cells are dead at the end of the experiment.
NCI-60 Human Tumor Cell Lines Screen was performed using the standard one-dose NCI protocol, which is described in more detail at https://dtp.cancer.gov/discovery_development/nci-60/default.htm.
Compounds with GIPRCNT values below 10 were considered active. Activity score was based on GIPRCNT using the following formula: […]
Score is 0 for GIPRCNT values of 100 or above, 50 for GIPRCNT values of 0, and 100 for GIPRCNT values of -100.
As to `NC(=O)c1cccc([C@@H]2O[C@H](CO)[C@@H](O)[C@H]2O)c1`, the growth is 91.5%. In the case of `CN1C(=O)/C(=C2\SC(=Nc3ccccc3)N(Nc3ccccc3)C2=O)c2ccccc21` it was 93.5%; in that of `C=CC(=O)Nc1ccc(Nc2nccc(-c3ccc(N4CCCC4)c(C#N)c3)n2)cc1`, 69.4%. As for `O=C(Cc1ccc(NC(=O)c2cccc(Cl)c2)cc1)NCc1ccccc1`, the figure is 39.6%; as for `COc1ccc(C(=S)N2CCN(c3ccc(Cl)cc3)CC2)cc1`, 104%.

As for `COc1ccc(-c2n[nH]c(=O)c3nc(NC(=S)Nc4ccc(Oc5ccccc5)cc4)sc23)cc1`, the growth is 104%.

With `Clc1ccccc1-c1cnn2cc(-c3ccccc3)cnc12`, the growth was 94.6%. Take `COc1ccc2c(c1)c(-c1nc(-c3c[nH]c4ncccc34)cs1)cn2CCCN1CCOCC1`: the growth is 17%.

For `CSC1=Nc2c(c(C)c(-c3ccccc3)n2CCCC(=O)O)C2=NC(=O)C[C@H](C)N12`, the growth was 94.9%. Take `CCC1S/C(=N\N=C(\C)c2cc3cc(Cl)ccc3o2)N(c2ccccc2)C1=O` (stereo not given): the growth was 85.4%. In the case of `CCS/C(Nc1ccccc1)=C(\C#N)C(=O)Nc1ccc(OC)cc1` it was 36.6%; in that of `O=C(Cc1ccccc1)Nc1cccc(N=Cc2ccccc2O)c1`, 100%; in that of `C#CCOc1cccc(-c2ncnc3cc(NC(=O)C=C)ccc23)c1`, 34.1%. Regarding `CO[C@H]1CC(=O)n2c3ccccc3c3c4c(c5c6ccccc6n1c5c32)C(=O)NC4=O`, the growth was 63.8%. For the compound `COc1cccc(C(=O)NNc2nc(Cl)nc(Cl)n2)c1`, the growth was 97%. As for `CNC(=O)c1cc(Oc2cccc3nc(NC(=O)Nc4cc(C(F)(F)F)ccc4Cl)ccc23)ccn1`, the figure is 63.9%; as for `C/C(=N\O)c1ccc(NC(=O)CSc2nnc(-c3cc(-c4ccc(S(C)(=O)=O)cc4)nc4ccccc34)n2-c2ccccc2)cc1`, 76.7%.

With `CSC(SC)=C(C#N)c1nc2ccccc2s1`, the growth is 84.1%. On to `C=C(C)[C@@H]1CC[C@]2(COC(C)=O)CC[C@]3(C)[C@H](CC[C@@H]4[C@@]5(C)CCCN(C(C)=O)C(C)(C)[C@@H]5CC[C@]43C)[C@@H]12`, for which the growth was -98% (active). As for `O=C(Nc1ccc(Br)cc1)C1=NCCCCN1`, the figure is 35.5%; as for `Nc1[nH]c(=S)nc2oc(-c3ccccc3)c(-c3ccccc3)c12`, 98%. As for `O=C1/C=C/[C@@H](O)[C@@H]2C[C@@H](O)C[C@H]2/C=C/CCC[C@@H](O)CCO1`, the figure is 94.7%. As for `COc1cc(OC)c(/C=C/C(=O)c2c(O)cc(OC)c(C3CCN(C)CC3)c2OC)c(OC)c1`, the growth is -93.3% (active). As for `O=c1nc(-c2ccccc2)c2cc(-c3ccc(C(F)(F)F)nc3)ccc2[nH]1`, the figure is 93.1%; as for `COc1ccccc1N(C(C)=O)C1=C(Cl)C(=O)c2ccccc2C1=O`, 4.88% (active); as for `CCOC(=O)c1[nH]c2c(c1C)-c1[nH]c(=O)c(S(=O)(=O)c3ccccc3)cc1SC2`, 50% [100 µM]. Consider `CN(CCC(=O)c1ccccc1)CCC(=O)c1ccccc1`, for which the growth is 75.6%.

Consider `COC1=C(C)C(=O)N2[C@@H]1[C@H](c1ccccc1)OC21C=CC(=O)C=C1`, for which the growth is -61.6% (active). As for `COc1ccc(C2=CN3CC=CC3CC2=O)cc1` (stereo not given), the figure is 104%; as for `CCOC(=O)c1c(C)nc2c(c1N)/C(=C/c1ccc(OC)cc1)C(=O)N2Cc1ccccc1`, 55.6%. As for `CCOc1c(OC)cc2c(c1O)C(=O)N[C@@H]1[C@@H](O)[C@@H](O)[C@H](O)C[C@@H]21`, the figure is 98.1%; as for `COc1cccc(/C=C/C(=O)c2cc3c(N)c(C(=O)Nc4cccc5ccccc45)sc3nc2C)c1`, -66.8% (active); as for `COc1ccc(C2CC(c3cc(OC)c(OC)c(OC)c3)=NO2)cc1OCCCCOc1cc2c(cc1OC)C(=O)N1CCC[C@H]1C=N2` (stereo not given in full), -39.7% (active).

As to `CCN1C(=O)N(CC)C2C1N=C(SCc1ccc(Cl)cc1)N2/N=C/C=C/c1ccccc1OC` (stereo not given), the growth was 44.5%. As for `COc1ccc(Oc2nc(Nc3ccc(N4CCOCC4)cc3)ncc2NC(=O)Nc2cc(OC)cc(OC)c2)cc1`, the figure is 24.1%; as for `Nc1nc(N)c2c(n1)NC(c1cccc(Nc3ccnc4cc(C(F)(F)F)ccc34)c1)CC(c1ccccc1)=N2` (stereo not given), 45.6%; as for `CNC1=C([N+](=O)[O-])C(c2ccc(OC)cc2)C(C#N)=C(c2cccs2)O1` (stereo not given), 95.3%. Regarding `COc1cc(-c2nc3cc(Cl)c(Cl)cc3[nH]2)ccc1OCC(=O)N=Nc1c(O)[nH]c2ccc(Cl)cc12`, the growth was -83.5% (active).

As for `O=C(Nc1ncccc1OCc1ccccc1)NC1CCCCCC1`, the growth is 90.6%. Regarding `O=C(Nc1ccc(Cl)cc1)Oc1c(Cl)c(Cl)c(Cl)c(Cl)c1Cl`, the growth was 86.1%.
